Source: PubChem BioAssay
Active and inactive are the calls of the source.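 How the source made its calls: active means inhibition at or above 50% at 10 µM; inactive means inhibition below 50%.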

assay: inhibitors of Sendai virus-induced IRF3 signaling, primary screen, TLR/RLR signaling modifier project, cell-based, Sendai virus stimulus, luciferase, 10K MLSCN set (AID 602276); conditions: HEK293 RL24 IRF3 luciferase reporter, at 10 µM, hits give high values;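 further: firefly luciferase from ISG56 promoter only with Renilla not read in this screen; 0% = Sendai virus plus DMSO and 100% = medium plus DMSO without virus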

inhibition, inactive:
CCSc1nc2c(c(=O)n(C)c(=O)n2C)n1Cc1ccc(Cl)cc1 11.8%
COc1ccccc1N1CCN(C(=O)c2oc3cc(C)c(C)cc3c2C)CC1 21.1%
CC(C)CCNC(=O)NC(=O)CSc1nnc(-c2ccccc2Br)o1 -3.6%
C=CCSc1ncccc1C(=O)O -12.7%
CC1CCc2nc(NC(=O)CN3CCN(Cc4ccc5c(c4)OCO5)CC3)sc2C1 (configuration not stated) 11.9%
CC(=O)CC(=O)Nc1ccccc1NC(C)=O 14.2%
CC(C)OC(=O)CSc1nnc(Cc2ccccc2)n1Cc1ccco1 10.9%
O=C(NCCN1CCCC1)C1COc2ccccc2O1 (configuration not stated) 1.21%
COC(=O)c1ccc2c(=O)n(Cc3ccco3)c(SCC(=O)Nc3ccc(C)c(Cl)c3)nc2c1 13.7%
CCC1(CC)C(=O)C(C)(C)C(=O)OC1c1cccs1 (configuration not stated) 21.5%
CCOc1ccc(OCC)c2sc(C)nc12 12.4%
CC(=O)Nc1cccc(-c2nnc(-c3ccccc3)o2)c1 -35.6%
CCOC(=O)C1=C(C)NC(=O)C(C#N)C1c1ccco1 (configuration not stated) 15.7%
O=C1CN=C(Nc2cccc(C(F)(F)F)c2)N1C1CCCC1 -11.3%
COc1ccc(-c2nnc3ccc(SC(C(C)=O)C(C)=O)nn23)cc1OC 13.7%
CSc1nnc2c3ccccc3n(CCc3ccccc3)c2n1 -13.2%
CC(C)(C)n1nc2c(c1NC(=O)COc1ccc(Cl)cc1)CSC2 18%
